Reference: the supplement of paper PMC9694430

Tests used:
Assay in all cases: thermal shift delta Tm vs DMSO control; higher = stronger stabilization (binding)
Details in all cases: 12.5 µM; protein concentration 2 µM
LOC_OS02G45750-cb003 = test system: LOC_OS02G45750-cb003
In short: (§1)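 Compounds dissolved in DMSO were added to purified rice kinase domain constructs, which had been expressed in E. coli, for differential scanning fluorimetry. Each well held 19.5 μl of 2 μM kinase in 100 mM potassium phosphate pH 7.5, 150 mM NaCl, 10% glycerol and 5 × SYPRO Orange. Fluorescence was followed from 25°C to 95°C at a rate of 0.05°C/s. Shifts in Boltzmann-fitted melting temperature are triplicate means relative to DMSO-only protein.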

LOC_OS02G54510-cb004 = test system: LOC_OS02G54510-cb004
In short: as §1

LOC_OS03G04050-cb001 = test system: LOC_OS03G04050-cb001
In short: as §1

LOC_OS03G12390-cb001 = test system: LOC_OS03G12390-cb001
In short: as §1

LOC_OS03G27990-cb004 = test system: LOC_OS03G27990-cb004
In short: as §1

LOC_OS03G50450-cb001 = test system: LOC_OS03G50450-cb001
In short: as §1

LOC_OS03G50810-cb003 = test system: LOC_OS03G50810-cb003
In short: as §1

LOC_OS04G35114-cb001 = test system: LOC_OS04G35114-cb001
In short: as §1

LOC_OS04G38480-cb003 = test system: T1, LOC_OS04G38480-cb003
T1 sequence (whole entry): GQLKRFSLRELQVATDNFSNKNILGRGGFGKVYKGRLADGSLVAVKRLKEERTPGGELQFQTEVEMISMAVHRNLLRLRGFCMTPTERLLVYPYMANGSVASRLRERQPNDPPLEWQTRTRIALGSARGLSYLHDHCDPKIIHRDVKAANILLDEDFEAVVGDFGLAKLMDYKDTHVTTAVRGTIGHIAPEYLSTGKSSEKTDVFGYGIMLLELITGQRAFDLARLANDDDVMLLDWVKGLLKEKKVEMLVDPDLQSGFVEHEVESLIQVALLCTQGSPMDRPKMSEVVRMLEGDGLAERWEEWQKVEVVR
In short: as §1

LOC_OS04G41100-cb001 = test system: T2, LOC_OS04G41100-cb001
T2 sequence (whole entry): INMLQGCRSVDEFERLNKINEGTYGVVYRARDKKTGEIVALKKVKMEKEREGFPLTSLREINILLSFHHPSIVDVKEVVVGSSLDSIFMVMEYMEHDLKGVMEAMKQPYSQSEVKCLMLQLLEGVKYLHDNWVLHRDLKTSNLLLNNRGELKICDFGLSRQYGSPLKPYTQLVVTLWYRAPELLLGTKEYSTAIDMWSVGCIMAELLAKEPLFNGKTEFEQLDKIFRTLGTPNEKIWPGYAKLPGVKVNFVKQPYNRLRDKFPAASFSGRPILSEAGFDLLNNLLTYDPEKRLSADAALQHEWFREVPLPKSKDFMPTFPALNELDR
In short: as §1

LOC_OS04G57630-cb004 = test system: LOC_OS04G57630-cb004
In short: as §1

LOC_OS05G07850-cb002 = test system: LOC_OS05G07850-cb002
In short: as §1

LOC_OS05G16824-cb004 = test system: LOC_OS05G16824-cb004
In short: as §1

LOC_OS05G28520-cb001 = test system: LOC_OS05G28520-cb001
In short: as §1

LOC_OS05G30820-cb001 = test system: LOC_OS05G30820-cb001
In short: as §1

LOC_OS05G43570-cb004 = test system: LOC_OS05G43570-cb004
In short: as §1

LOC_OS06G16330-cb003 = test system: LOC_OS06G16330-cb003
Chain of LOC_OS06G16330-cb003 (as listed by the source): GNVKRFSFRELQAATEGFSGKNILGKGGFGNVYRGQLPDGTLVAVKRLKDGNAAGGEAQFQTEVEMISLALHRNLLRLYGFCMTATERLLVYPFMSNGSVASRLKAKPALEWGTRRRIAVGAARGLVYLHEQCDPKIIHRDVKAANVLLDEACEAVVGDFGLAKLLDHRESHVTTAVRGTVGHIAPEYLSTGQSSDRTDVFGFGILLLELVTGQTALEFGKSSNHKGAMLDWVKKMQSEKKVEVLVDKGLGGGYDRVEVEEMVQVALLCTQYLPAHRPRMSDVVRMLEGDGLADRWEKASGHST
In short: as §1

LOC_OS06G22820-cb001 = test system: T3, LOC_OS06G22820-cb001
T3 sequence (whole entry): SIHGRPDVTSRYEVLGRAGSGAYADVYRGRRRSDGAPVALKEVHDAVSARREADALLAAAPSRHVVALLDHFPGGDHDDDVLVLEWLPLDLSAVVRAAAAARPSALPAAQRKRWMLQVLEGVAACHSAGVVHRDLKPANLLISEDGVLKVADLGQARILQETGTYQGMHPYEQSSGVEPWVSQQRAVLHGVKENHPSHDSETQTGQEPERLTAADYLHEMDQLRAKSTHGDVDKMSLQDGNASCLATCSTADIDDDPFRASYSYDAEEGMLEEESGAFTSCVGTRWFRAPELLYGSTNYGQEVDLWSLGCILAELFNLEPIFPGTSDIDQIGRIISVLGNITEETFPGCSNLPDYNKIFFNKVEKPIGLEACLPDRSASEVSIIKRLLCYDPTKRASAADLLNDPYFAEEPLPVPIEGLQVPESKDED
In short: as §1

LOC_OS07G06570-cb004 = test system: LOC_OS07G06570-cb004
In short: as §1

LOC_OS07G07230-cb001 = test system: LOC_OS07G07230-cb001
In short: as §1

Compound | thermal shift delta Tm (LOC_OS02G45750-cb003) [°C] | thermal shift delta Tm (LOC_OS02G54510-cb004) [°C] | thermal shift delta Tm (LOC_OS03G04050-cb001) [°C] | thermal shift delta Tm (LOC_OS03G12390-cb001) [°C] | thermal shift delta Tm (LOC_OS03G27990-cb004) [°C] | thermal shift delta Tm (LOC_OS03G50450-cb001) [°C] | thermal shift delta Tm (LOC_OS03G50810-cb003) [°C] | thermal shift delta Tm (LOC_OS04G35114-cb001) [°C] | thermal shift delta Tm (LOC_OS04G38480-cb003) [°C] | thermal shift delta Tm (LOC_OS04G41100-cb001) [°C] | thermal shift delta Tm (LOC_OS04G57630-cb004) [°C] | thermal shift delta Tm (LOC_OS05G07850-cb002) [°C] | thermal shift delta Tm (LOC_OS05G16824-cb004) [°C] | thermal shift delta Tm (LOC_OS05G28520-cb001) [°C] | thermal shift delta Tm (LOC_OS05G30820-cb001) [°C] | thermal shift delta Tm (LOC_OS05G43570-cb004) [°C] | thermal shift delta Tm (LOC_OS06G16330-cb003) [°C] | thermal shift delta Tm (LOC_OS06G22820-cb001) [°C] | thermal shift delta Tm (LOC_OS07G06570-cb004) [°C] | thermal shift delta Tm (LOC_OS07G07230-cb001) [°C]
Cn1cc(-c2ccc3nnc(C(F)(F)c4ccc5ncccc5c4)n3n2)cn1 | 0.26 | -0.14 | 0.41 | 0.23 | -0.02 | 0.07 | 0.22 | 0.35 | 0.98 | 0.6 | 0.16 | 1.31 | 0.65 | 0.54 | 0.28 | 0.51 | 1.54 | 0.92 | 1.14 | -0.03
CC1=C(C(=O)Nc2ccc3[nH]ncc3c2)C(c2ccc(F)cc2)NC(=O)N1 (stereo not given) | 0.98 | 0.18 | 0.57 | 0.72 | 0.46 | 0.58 | 0.64 | 0.48 | 1.84 | 0.33 | 0.17 | 1.88 | -1.25 | 0.01 | 0 | 1.03 | 1.01 | 0.88 | 1.97 | 0.55
CC1(COc2ccc3c(c2)ncn3-c2ccc3cccc(N4CCC(N)CC4)c3n2)COC1 | 16.4 | 0.52 | 0.13 | 1.74 | 7.81 | 0.06 | 8.62 | 9.74 | 3.29 | 0.23 | 5.42 | 16.1 | 11.8 | 0.28 | 1.67 | 0.2 | 7.62 | 0.26 | 0.43 | -0.34
CNc1nc(Nc2cnn([C@H]3CCN(C4COC4)C[C@@H]3F)c2Cl)ncc1C(F)(F)F | 10.5 | 0.35 | 0.37 | 9.14 | 2.39 | 5.54 | 4.12 | 4.01 | 3.09 | 0.6 | 1.85 | 10.8 | 5.54 | 0.59 | 0.51 | 0.4 | 5.64 | 0.65 | 0.89 | 0.28
CN1CCN(CCOc2cc(OC3CCOCC3)c3c(Nc4c(Cl)ccc5c4OCO5)ncnc3c2)CC1 [Saracatinib (AZD0530)] | 2.36 | 0.77 | 0.38 | 2.47 | 1.15 | 0.13 | 3.05 | 7.08 | 3.11 | 0.53 | 0.78 | 7.68 | 3.59 | 0.24 | 0.41 | 0.7 | 7.52 | 0.89 | 1.29 | 0.13
Cc1ccc(Nc2nccc(N(C)c3ccc4c(C)n(C)nc4c3)n2)cc1S(N)(=O)=O | 3.91 | 1.36 | 0.35 | 1.04 | 0.21 | 0.3 | 1.55 | 4.77 | 1.08 | 3.24 | 0.96 | 8.97 | 4.72 | 0.97 | 0.39 | 1.48 | 3.83 | 0.9 | 1.14 | 0.54
O=c1cc(-c2ccccc2)oc2c(O)c(O)ccc12 [7,8-Dihydroxyflavone] | 1.01 | 0.54 | 1.54 | 0.5 | 0.49 | 0.77 | 0.46 | -0.74 | 0.33 | -0.06 | -0.51 | 1.25 | -6.61 | 2.12 | 1.22 | 1.47 | 1.88 | 1.1 | 3.28 | 0.94
